22 molecules from PubChem BioAssay (NCI) can be followed below.

The test relates to UACC-62 melanoma. Put plainly: NCI-60 one-dose screen, 48 h (100 = growth as untreated, 0 = no growth, -100 = all killed). The following applies: 10 µM unless noted.

Values joined by “and” are separate entries in the source; they are usually repeats but may differ in a detail not shown here. Equal entries are not always repeated. This is part of a sample that, as a whole, favours compounds with a hit. Of some 83,000 tested, about 20% had one in any assay.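 Single-concentration screen, 48 h exposure, 96-well plates. Endpoint: percent growth. Below 10 = active.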 Active and inactive are the calls of the source.

Regarding `N#Cc1sc2nc(/C=C3/C=CC=CC3=O)c(O)n2c1N`, the growth was 18.5% [100 µM] (inactive) and 7.16% [100 µM] (active).
Then `Nc1cc2c3c(cccc3c1)C(=O)N(c1ccc(OCCN3CCCC3)cc1)C2=O`, with -37.5% [100 µM] (active) and -91.1% [100 µM] (active).
In the case of `CCC/C(Cl)=N\OC(=O)Nc1ccc(F)cc1`, the growth is -93.4% [100 µM] (active) and -100% [100 µM] (active).
With `CC1=CCC2C3(C)CCC2(C(C)C)C1C3` (configuration not stated) (tested in a mixture with another compound), the growth is 17.4% [100 µM] (inactive) and 0.443% [100 µM] (active).
For `CC(C)C1OC23CCCCC2C(C#N)(C#N)C1(C#N)C(=N)O3` (configuration not stated), the growth is -2.68% [100 µM] (active).
In the case of `COc1cc(CC2c3cc(OC)c(OC)cc3CCN2C)c(Oc2cc3c(cc2OC)-c2c(O)c(OC)cc4c2C(C3)N(C)CC4)cc1OC` (configuration not stated) it was -60.3% [100 µM] (active) and -87.2% [100 µM] (active); in that of `C=C1C(=O)OC2/C=C(\CO)C(OC(C)=O)CC(O)/C(C)=C/C(OC(=O)C(C)CC)C12` (configuration not stated), -85.5% [100 µM] (active) and -98.8% [100 µM] (active).
Regarding `N#CC1C(=O)N(c2ccccc2)NC12OC(=O)c1ccncc12` (configuration not stated), the growth was 69.2% [20 µM] (inactive) and 17.2% [20 µM] (inactive).
Turning to `COc1c2c(c(OC)c3c1c(=O)c1ccccc1n3C)OCO2`, the growth is -0.25% [100 µM] (active).
Consider `C/C(Cl)=N/OC(=O)Nc1ccc(S(N)(=O)=O)c(C)c1`, for which the growth was -93.6% [100 µM] (active) and -100% [100 µM] (active).
For the molecule `CC#CC#C/C=C1\C=CC2(OC=CC2OC(C)=O)O1` (configuration not stated), the growth was -87% [100 µM] (active) and -100% [100 µM] (active).
For the molecule `Cc1cc(N2CCCC2)c([N+](=O)[O-])cc1[N+](=O)[O-]`, the growth is 64.5% [100 µM] (inactive) and 32.1% [100 µM] (inactive).
For the molecule `Cc1c2c(c(O)c3c(O)cccc13)C(=O)C1(O)C(O)=C(C(=O)NCNc3ccc(C(N)=O)cn3)C(=O)C(N(C)C)C1C2` (configuration not stated), the growth is -54.4% [100 µM] (active) and -74.8% [100 µM] (active).
In the case of `O=C(O)c1cnccc1-c1cc(=O)[nH]n1-c1ccccc1` it was 17.3% [100 µM] (inactive) and 7.35% [100 µM] (active).
Then `O=C1C=C(Nc2ccc(S(=O)(=O)Nc3nccs3)cc2)c2ccccc2C1=O`, with -46.1% [100 µM] (active) and -88.9% [100 µM] (active).
`CCCC(=O)Oc1c2ccsc2c(OC(=O)CCC)c2ccsc12`: the growth is -75.3% [100 µM] (active) and -100% [100 µM] (active).
`CC(=O)c1cc2c(s1)C(=O)c1sccc1C2=O`: the growth was -45.9% [100 µM] (active) and -100% [100 µM] (active).
In the case of `CC(C)(C)c1cc(C2COC(=O)COCC(=O)OCCOCCOCCO2)cc(C(C)(C)C)c1O` (configuration not stated) it was -51.5% [100 µM] (active) and -100% [100 µM] (active); in that of `CCCCOC(=O)C1CC[C@H]2[C@@H]3CCc4cc(OC(=O)c5cccc6c(=O)c7ccccc7[nH]c56)ccc4[C@H]3CC[C@]12C` (some centres not stated), -100% [50 µM] (active); in that of `CCCCOC(=O)C1CN2C(=NC1(C(F)(F)F)C(F)(F)F)Sc1ccccc12` (configuration not stated), 4.45% [100 µM] (active) and 54.9% [100 µM] (inactive).
As for `O=[N+]([O-])c1cccc(-c2ncnc(-c3cccc([N+](=O)[O-])c3)n2)c1`, the growth was 53.2% [100 µM] (inactive) and 0.549% [100 µM] (active).
Turning to `C=C1C(=O)OC2C1CC(O)/C(C)=C\CCC1(C)OC21` (configuration not stated), the growth was 68.9% [100 µM] (inactive) and -86% [100 µM] (active).
